Assay results from PubChem BioAssay (Tox21).
“And” between values parts separate entries of the source, which are not always exact repeats. Equal values may be shown once. Results filed as inconclusive are left out. The source made the active and inactive calls. Unless noted, calls come from the whole dose curve; as a rule, active = well fitted curve in the direction sought with a large enough effect in the repeat runs; inconclusive = weak or mixed curves; inactive = no such curve, though single readings can be large; an effect the other way counts as inactive or inconclusive.

Legend:
[1] = qHTS assay to identify small molecule agonists of the RXR signaling pathway - cell viability counter screen (AID 1159529); note: nearly all actives have a fitted effect of over 50% in size; note: potency is the fitted concentration of half-maximal effect
Procedure, shortened: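 In this parallel viability measure, GeneBLAzer RXR-alpha HEK 293T cells (2% charcoal-stripped FBS) were given a 5 hr preincubation, treated with compounds 16 hr at 37 C, and read by CellTiter-Glo luminescence.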

[2] = qHTS assay to identify small molecule antagonists of the retinoid acid receptor (RAR) signaling pathway - cell viability counter screen (AID 1159551); note: nearly all actives have a fitted effect of over 35% in size; note: potency is the fitted concentration of half-maximal effect
Procedure, shortened: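 Luminescent ATP quantitation (CellTiter-Glo) gave cell viability in C3RL4 cells exposed to test chemicals for 6 h at 37 C alongside 1 uM final retinol.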

[3] = qHTS assay to identify small molecule antagonists of the estrogen related receptor (ERR) signaling pathway from Tox21 library - cell viability counter screen (AID 1224834); note: nearly all actives have a fitted effect of over 30% in size; note: potency is the fitted concentration of half-maximal effect
Procedure, shortened: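 Fluorescence from CellTiter-Fluor gives the viability read-out, taken 30 min after reagent addition. Before that, ERR cells seeded 6 h earlier were incubated with compounds for 17.5 h at 37 C.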

[4] = biological target: Luciferin 4-monooxygenase (Photinus pyralis) (UniProt P08659); experiment: qHTS assay to identify small molecule inhibitors of firefly luciferase (AID 1224835); note: series mostly up to about 120 µM; nearly all actives have a fitted effect of over 25% in size
Sequence of Luciferin 4-monooxygenase (Photinus pyralis) (P08659 whole entry, looked up): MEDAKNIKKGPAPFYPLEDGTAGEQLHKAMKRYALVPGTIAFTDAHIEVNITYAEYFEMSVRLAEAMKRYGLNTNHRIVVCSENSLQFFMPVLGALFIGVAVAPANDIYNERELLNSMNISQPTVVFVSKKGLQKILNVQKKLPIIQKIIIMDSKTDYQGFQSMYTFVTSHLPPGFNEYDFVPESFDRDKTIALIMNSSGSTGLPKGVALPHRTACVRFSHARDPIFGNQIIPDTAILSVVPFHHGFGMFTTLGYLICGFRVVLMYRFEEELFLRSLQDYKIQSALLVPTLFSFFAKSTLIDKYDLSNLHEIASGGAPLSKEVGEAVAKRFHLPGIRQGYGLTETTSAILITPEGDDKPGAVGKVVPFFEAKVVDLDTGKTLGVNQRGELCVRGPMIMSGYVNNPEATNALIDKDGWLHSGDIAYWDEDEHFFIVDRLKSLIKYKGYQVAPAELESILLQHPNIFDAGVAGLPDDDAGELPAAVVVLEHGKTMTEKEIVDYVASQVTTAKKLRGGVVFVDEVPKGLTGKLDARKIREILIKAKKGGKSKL
Procedure, shortened: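 Biochemical qHTS: compounds run as interplate titrations against purified firefly enzyme, with D-luciferin and ATP each at its KM concentration. Light output recorded by CCD imaging.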

[5] = qHTS assay to identify small molecule agonists of the constitutive androstane receptor (CAR) signaling pathway - cell viability counter screen (AID 1224836); note: nearly all actives have a fitted effect of over 45% in size; note: potency is the fitted concentration of half-maximal effect
Procedure, shortened: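 Using CellTiter-Fluor, viability of HepG2 cells harbouring hCAR and CYP2B6-2.2kb was measured following 23 h incubation with a 15-concentration compound series plus PK11195 (0.75 uM final).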

[6] = qHTS assay to identify small molecule antagonists of the constitutive androstane receptor (CAR) signaling pathway - cell viability counter screen (AID 1224837); note: nearly all actives have a fitted effect of over 45% in size; note: potency is the fitted concentration of half-maximal effect
Procedure, shortened: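 HepG2-CYP2B6-hCAR cells, 2500/well, 4 hr pre-incubation; compound titration, 15 conc.; CITCO 50 nM final; 23 hr, 37 C/5% CO2; CellTiter-Fluor, fluorescence intensity.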

[7] = biological target: Nuclear receptor subfamily 1 group I member 3 (Homo sapiens) (UniProt Q14994); experiment: qHTS assay to identify small molecule antagonists of the constitutive androstane receptor (CAR) signaling pathway (AID 1224838);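 note: HepG2 cells stably expressing hCAR with CYP2B6 luciferase reporter stimulated by CITCO; nearly all actives have a fitted effect of over 40% in size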; note: potency is the fitted concentration of half-maximal effect
Sequence of Nuclear receptor subfamily 1 group I member 3 (Homo sapiens) (Q14994 whole entry, looked up): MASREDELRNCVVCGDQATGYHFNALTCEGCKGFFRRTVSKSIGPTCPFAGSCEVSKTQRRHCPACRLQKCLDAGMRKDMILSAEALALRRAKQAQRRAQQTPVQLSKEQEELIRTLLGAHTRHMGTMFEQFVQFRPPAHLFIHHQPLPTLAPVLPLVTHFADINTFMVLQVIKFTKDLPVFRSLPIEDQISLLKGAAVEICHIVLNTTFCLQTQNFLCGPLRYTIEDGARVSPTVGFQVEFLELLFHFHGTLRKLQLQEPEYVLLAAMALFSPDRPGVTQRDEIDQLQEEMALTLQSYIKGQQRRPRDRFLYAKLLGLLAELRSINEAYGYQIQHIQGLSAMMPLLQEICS
Procedure, shortened: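 HepG2-CYP2B6-hCAR cells; 4 h pre-incubation; cpd (15 conc) + CITCO 50 nM final; 24 h, 37 C/5% CO2; ONE-Glo, luminescence.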

[8] = biological target: Nuclear receptor subfamily 1 group I member 3 (Homo sapiens) (UniProt Q14994); experiment: qHTS assay to identify small molecule agonists of the constitutive androstane receptor (CAR) signaling pathway (AID 1224839); note: nearly all actives have a fitted effect of over 15% in size; note: potency is the fitted concentration of half-maximal effect
Procedure, shortened: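 Double-stable HepG2 cells (hCAR, CYP2B6-2.2kb) seeded 4 h before compound addition. Exposure 24 h with 0.75 uM PK11195 final. Luciferase detected by ONE-Glo.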

[9] = qHTS assay to identify small molecule antagonists of the estrogen related receptor signaling pathway with the pleiotropic PPARgamma coactivator (PGC) from Tox21 10K library - cell viability counter screen (AID 1224840; active = well fitted cell-killing curve with a large enough effect in the repeat runs, not every such curve was filed as active; note: nearly all actives have a fitted effect of over 40% in size; note: potency is the fitted concentration of half-maximal effect)
Procedure, shortened: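 PGC/ERR cells, 2,000/well; 6 h pre-incubation 37 C/5% CO2; cpd in DMSO via pin tool; 17.5 h 37 C; CellTiter-Fluor, 30 min; fluorescence.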

[10] = biological target: Thyrotropin receptor (Homo sapiens) (UniProt P16473); experiment: qHTS assay to identify small molecule agonists of the thyroid stimulating hormone receptor (TSHR) signaling pathway (AID 1224843; calls by dose curve; note: nearly all actives have a fitted effect of over 45% in size; note: potency is the fitted concentration of half-maximal effect)
Sequence of Thyrotropin receptor (Homo sapiens) (P16473 whole entry, looked up): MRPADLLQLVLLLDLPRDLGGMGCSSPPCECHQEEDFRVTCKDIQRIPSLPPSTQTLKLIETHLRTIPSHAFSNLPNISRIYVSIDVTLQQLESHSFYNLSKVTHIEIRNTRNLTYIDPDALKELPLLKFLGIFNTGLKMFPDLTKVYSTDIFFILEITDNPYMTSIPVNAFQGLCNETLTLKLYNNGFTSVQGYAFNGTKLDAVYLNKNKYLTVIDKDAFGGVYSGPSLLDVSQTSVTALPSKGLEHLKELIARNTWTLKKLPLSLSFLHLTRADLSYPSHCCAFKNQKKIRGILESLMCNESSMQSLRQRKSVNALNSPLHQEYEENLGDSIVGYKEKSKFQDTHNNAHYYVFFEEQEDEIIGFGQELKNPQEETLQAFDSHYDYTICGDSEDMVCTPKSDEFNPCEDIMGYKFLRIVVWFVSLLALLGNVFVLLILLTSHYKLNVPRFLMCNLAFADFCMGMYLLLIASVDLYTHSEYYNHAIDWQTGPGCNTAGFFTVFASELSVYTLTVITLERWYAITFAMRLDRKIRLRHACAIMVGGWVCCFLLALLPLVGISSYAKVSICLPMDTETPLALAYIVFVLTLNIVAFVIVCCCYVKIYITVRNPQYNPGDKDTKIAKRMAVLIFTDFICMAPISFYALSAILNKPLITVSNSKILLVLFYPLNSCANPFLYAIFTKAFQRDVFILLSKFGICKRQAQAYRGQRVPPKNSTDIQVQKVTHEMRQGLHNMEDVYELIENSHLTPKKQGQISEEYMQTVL
Procedure, shortened: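 Steps: seed 800 TSHR-HEK293 cells per well; add test compound and hold 30 min at ambient temperature; dispense cAMP-d2 then anti-cAMP cryptate; incubate 1 h at ambient; measure fluorescence intensity.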

[11] = qHTS assay to identify small molecule antagonists of the estrogen related receptor signaling pathway with the pleiotropic PPARgamma coactivator (PGC) from Tox21 10K library (AID 1224841; call rule not given here; note: actives are mostly falling curves and most rising ones were filed inactive; nearly all actives have a fitted effect of over 50% in size; note: potency is the fitted concentration of half-maximal effect)
Procedure, shortened: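 PGC/ERR cell line, 2,000 cells/well; 6 h pre-incubation 37 C/5% CO2; compounds (DMSO) pinned in; 18 h, 37 C; One-Glo, 30 min RT; luminescence.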

[12] = qHTS assay to identify small molecule agonists of the estrogen related receptor signaling pathway with the pleiotropic PPARgamma coactivator (PGC) from Tox21 10K library (AID 1224842); note: nearly all actives have a fitted effect of over 15% in size
Procedure, shortened: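 PGC/ERR reporter cell line, 2,000 cells per well, incubated 6 h at 37 C before 23 nL compound in DMSO was added. After 18 h at 37 C, One-Glo luminescence read following 30 min at room temperature.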

[13] = qHTS assay to identify small molecule antagonists of the retinoic acid receptor (RAR) signaling pathway (AID 1159552; note: potency is the fitted concentration of half-maximal effect; nearly all actives have a fitted effect of over 50% in size)
Procedure, shortened: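 C3RL4 RARE-luc cells, overnight plating; retinol 1 uM final added right after compound; 6 hr 37 C; luciferase read at 30 min RT.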

[14] = qHTS assay to identify small molecule agonists of the retinoic acid receptor (RAR) signaling pathway (AID 1159553)
Procedure, shortened: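 Luminescence from a RARE-driven luciferase reporter in C3RL4 cells served as the read-out, measured after 30 min with detection reagent at room temperature. Compounds in DMSO were applied for 6 hr at 37 C following overnight seeding.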

[15] = qHTS assay to identify small molecule antagonists of the estrogen related receptor (ERR) signaling pathway - cell viability counter screen (AID 1224818);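 note: series mostly up to about 46 µM; viability measured after 17.5 h of compound exposure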
Procedure, shortened: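 Multiplexed counter screen to separate cytotoxic compounds from true ERR modulators. ERR cells received DMSO-dissolved compounds after a 6 h pre-incubation, were exposed 17.5 h at 37 C, then assayed with CellTiter-Fluor fluorescence.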

[16] = qHTS assay to identify small molecule agonists of the estrogen related receptor (ERR) signaling pathway (AID 1224820)
Procedure, shortened: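 ERR reporter cells (NTP line) plated 2,000/well, incubated 6 h at 37 C/5% CO2, then pinned with compounds in DMSO and held 18 h at 37 C. One-Glo added; luminescence read after 30 min at room temperature.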

[17] = qHTS assay to identify small molecule antagonists of the estrogen related receptor signaling pathway with the pleiotropic PPARgamma coactivator (PGC) cell viability counter screen (AID 1224822; note: series mostly up to about 46 µM)
Procedure, shortened: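 Cells: PGC/ERR, 2,000/well, 1536-well format. Pre-incubation 6 h, 37 C/5% CO2. Compound exposure 17.5 h, 37 C. Detection: CellTiter-Fluor, 30 min, fluorescence.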

[18] = qHTS assay to identify small molecule agonists of the estrogen related receptor signaling pathway with the pleiotropic PPARgamma coactivator (PGC) (AID 1224823)
Procedure, shortened: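 PGC/ERR reporter cells were seeded, rested 6 h at 37 C/5% CO2, then exposed to compounds in DMSO by pin transfer for 18 h at 37 C. Luciferase activity was read as luminescence after One-Glo reagent and 30 min at room temperature.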

Measured: Potency

CCCCCCCCCC[N+](C)(C)CCCCCCCCCC
active: [1] 15.5 µM | [2] 61.1 µM | [3] 43.3 µM | [5] 43.3 µM | [6] 24.3 µM | [7] 27.3 µM | [9] 27.3 µM
inactive: [4] | [8] | [10]

ClCCN1CCOCC1
inactive: [1] | [2] | [3] | [4] | [5] | [6] | [9] | [11] | [12] | [10]

C=CCC1=C(C)C(OC(=O)C2C(C=C(C)C)C2(C)C)CC1=O (stereo unspecified)
active: [1] 58.3 µM | [13] 61.1 µM | [8] 16.3 µM | [11] 20.5 µM
not listed: [2] | [3] | [5] | [9] | [10]
inactive: all other assays above

COC[C@H](C)N(C(=O)CCl)c1c(C)csc1C
inactive: [1] | [2] | [3] | [4] | [5] | [6] | [9] | [11] | [12]

Clc1ccc(-c2ccccc2)cc1
inactive: [1] | [2] | [3] | [6] | [7] | [9] | [11] | [12] | [10]

CN(C)C(=S)[S-].CN(C)C(=S)[S-].[Cu+2]
active: [1] 0.844 µM | [2] 16.7 µM | [3] 1.18 µM | [5] 3.73 µM | [6] 1.49 µM | [9] 0.938 µM

CC(C)C(=O)Cl
inactive: [1] | [2] | [3] | [4] | [6] | [9] | [12] | [10]

[Hg+2].[I-].[I-]
inactive: [8]
active: [1] 3.89 µM | [2] 10.9 µM | [3] 6.86 µM | [5] 34.4 µM | [6] 30.6 µM | [7] 30.6 µM | [9] 4.33 µM

Oc1ccc(C(c2ccc(O)cc2)(C(F)(F)F)C(F)(F)F)cc1
active: [1] 48.8 µM | [3] 54.2 µM | [8] 4.31 µM and 5.45 µM | [11] 60.8 µM | [10] 30.5 µM
inactive: [2] | [4] | [6] | [12]

CC1(C)C(/C=C(\Cl)C(F)(F)F)C1C(=O)OC(C#N)c1cccc(Oc2ccccc2)c1 (stereo unspecified)
inactive: [1] | [2] | [3] | [4] | [5] | [6] | [8] | [9] | [10]
